± gives the standard deviation of the averaged measurements. Over roughly 33,000 sequences, “E-score (rank enrichment, -0.5 to 0.5)” has its median near -0.0075; the highest 2% begin near 0.23. Shown is part of a subset that was picked to be rich in the highest values.
These sequences were tested on WT Max(13-93) synthetic (M65Nle) (assay: PBM 8-mer E-score (E-score (rank enrichment, -0.5 to 0.5)); higher = stronger preferential binding).
Description: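 Protein binding microarray (universal PBM chip covering all 10-mers in fixed probe flanks) with chemically synthesized human Max(13-93) bHLH-LZ analogs (not full-length Max) bearing noncanonical residues (hArg, Tha, Aib, Nle at 65) and aromatic Cys staples. Read-out per 8-mer (and its reverse complement): E-score (rank-based enrichment, -0.5 to 0.5) and Z-score of median probe intensity.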

Sequence	PBM 8-mer E-score
ACGCGCGC	0.0593 ± 0.05
GCTCCTTA	-0.0526 ± 0.048
ATCTCAAA	-0.0195 ± 0.13
AATGCGAA	0.03 ± 0.03
ATATAGTA	0.228 ± 0.029
ACACATGG	0.357 ± 0.034
CCAACTCG	-0.00075 ± 0.037
CCGTGTCC	-0.00903 ± 0.072
GACCATGC	0.27 ± 0.043
AGGACAAT	0.183 ± 0.045
TAACGTGA	0.125 ± 0.039
CGATCGAG	-0.26 ± 0.069
ATTAAACA	0.095 ± 0.031
AGTGTGTA	0.101 ± 0.012
AATCACGA	0.0321 ± 0.13
GAAACATC	0.0695 ± 0.12
CGTTCATC	0.0464 ± 0.14
AAGTATAT	0.0964 ± 0.13
ATGTGATA	0.259 ± 0.018
GGAAAGCA	-0.0514 ± 0.036
GCACGTAC	0.0338 ± 0.094
AGACATCT	0.0328 ± 0.02
CGTGTATC	0.149 ± 0.028
TCGTGTAA	0.1 ± 0.05
ACACGTAC	0.159 ± 0.044

Sequence	PBM 8-mer E-score
CACGTGGG	0.4865 ± 0.00015
ATTAAACC	0.0834 ± 0.057
CGTGGCGA	0.015 ± 0.0011
ATTTCAAG	0.112 ± 0.2
CCCATACA	0.0285 ± 0.11
GCGTTTAA	0.0231 ± 0.056
CAGTGCGA	-0.0198 ± 0.16
AAAACCTT	0.0888 ± 0.07
ACTAGTAT	0.184 ± 0.02
GCAAACAC	0.156 ± 0.07
AACACCGC	-0.0751 ± 0.024
CTATTATA	0.0186 ± 0.0034
ACATGCTA	0.174 ± 0.035
ACCCGCCC	0.0569 ± 0.092
AAGTGTCT	-0.104 ± 0.07
TATGATAA	0.201 ± 0.065
AGATACAG	0.134 ± 0.061
CCGCGTGC	0.268 ± 0.051
ATGCGCAT	0.285 ± 0.06
CATAGGTA	0.00152 ± 0.065
GATGTATA	0.117 ± 0.02
GCTCACGA	0.0957 ± 0.066
CGAGCTGC	-0.214 ± 0.048
AACACCGG	-0.157 ± 0.029
AATTATCG	0.132 ± 0.064

Sequence	PBM 8-mer E-score
TCAGATCA	-0.0835 ± 0.073
GCACAGGC	-0.146 ± 0.038
GCCGAAAA	0.0297 ± 0.015
CAGTTACG	-0.0592 ± 0.044
CCTGGCCG	-0.194 ± 0.086
ACGTGACA	0.366 ± 0.014
GCCTCCCA	-0.155 ± 0.12
GAACAACA	0.0194 ± 0.12
CATCAAAA	0.0623 ± 0.033
ACGTGCGA	0.229 ± 0.046
ACTTGGCA	0.0244 ± 0.14
ACAACGTG	0.255 ± 0.089
CGACGTGA	0.0688 ± 0.0071
AACATAAA	0.225 ± 0.066
AGTACACA	0.163 ± 0.09
GAAATCCA	-0.0865 ± 0.057
CAATATTA	0.157 ± 0.12
ACGTGATG	0.281 ± 0.036
CATAATTC	-0.0543 ± 0.0058
GAGTCTTA	-0.0474 ± 0.024
AAAGATAG	0.0319 ± 0.07
CCATAACC	0.145 ± 0.0043
GATTCCCA	-0.0229 ± 0.034
TACAACAA	0.245 ± 0.075
AAACATAC	0.233 ± 0.027

Sequence	PBM 8-mer E-score
CAAAACAA	0.129 ± 0.06
AACCTCGG	-0.285 ± 0.089
ATGATGTA	0.197 ± 0.047
ATCAGACG	-0.142 ± 0.13
AATATTAT	0.285 ± 0.026
CAGTACAC	0.0197 ± 0.13
ATAGCGGC	-0.135 ± 0.21
AGTTATAA	0.132 ± 0.08
AATAATGA	0.259 ± 0.073
GATAATGA	0.125 ± 0.072
ACATGGTA	0.277 ± 0.008
CCCACGCA	-0.00155 ± 0.1
ATGGTGCA	0.264 ± 0.074
TATTAGAA	0.235 ± 0.07
CCGTGTTA	0.145 ± 0.056
ATAAAGTG	0.188 ± 0.078
ATCCGTAG	-0.21 ± 0.046
GTATATTA	0.226 ± 0.027
TGTTTCAA	0.241 ± 0.011
AGCCGCTA	-0.263 ± 0.022
CCATTACA	0.165 ± 0.0069
CCATGCAA	0.127 ± 0.083
CAAATTCA	-0.0652 ± 0.032
AGCTCTCA	-0.0708 ± 0.13
CCTTTCAC	0.0141 ± 0.092

Sequence	PBM 8-mer E-score
ATACCACC	0.121 ± 0.028
ACTCTGAA	-0.0606 ± 0.013
CCACGAGA	0.0679 ± 0.15
AAATGCGT	0.0113 ± 0.099
AGCATGCA	0.335 ± 0.016
AATGTGTC	0.0393 ± 0.0075
ACCTTCCC	-0.0595 ± 0.1
AAGAAGGG	0.213 ± 0.0093
CGCAAGCA	0.1148 ± 0.001
GCATAATA	0.195 ± 0.12
CCCGCGCC	-0.134 ± 0.14
GATATCCC	-0.108 ± 0.023
ACAAATGA	0.104 ± 0.068
AAAGAGAT	-0.0586 ± 0.1
CAATATGA	0.183 ± 0.027
ATACTAAA	0.236 ± 0.0049
AAACATGG	0.2074 ± 0.0013
GAATAGGC	0.113 ± 0.015
AGTAACCA	0.0556 ± 0.031
GCGGCCTA	-0.209 ± 0.12
CGTGGAAG	0.176 ± 0.0075
AAAATTTT	0.273 ± 0.034
ATGTGCGG	0.0139 ± 0.1
ACCGGCAC	0.0185 ± 0.12
AACCCCAT	0.00208 ± 0.027

Sequence	PBM 8-mer E-score
GAACACGC	0.105 ± 0.04
GTCTGGCA	-0.0283 ± 0.1
AGAGGACA	-0.0937 ± 0.095
CCTAATAA	0.166 ± 0.01
AAATGTAC	0.268 ± 0.026
AACGTGCT	0.181 ± 0.038
ATCATGAT	0.312 ± 0.0072
CCGTGTTC	0.034 ± 0.081
AATGCAAT	0.237 ± 0.029
GTATTACA	0.245 ± 0.00083
CCACGCGC	0.152 ± 0.035
CCTTCTTA	0.0525 ± 0.12
CATGACAA	0.196 ± 0.036
ACGTCGAC	0.0127 ± 0.076
AATATGTC	0.0761 ± 0.1
GTGAACAA	0.114 ± 0.0024
ACGTGACC	0.298 ± 0.018
TCGTGGCA	0.219 ± 0.1
AAAGACAC	0.279 ± 0.032
CCGACGCC	-0.139 ± 0.013
GCACATCC	-0.00788 ± 0.08
GGTTTGTA	-0.0081 ± 0.036
CCTCACAC	-0.0382 ± 0.027
ATGATTAA	0.0011 ± 0.15
AGCTTCTC	0.118 ± 0.0033

Sequence	PBM 8-mer E-score
ACCGCTAG	-0.0126 ± 0.12
CTGTGATA	-0.0471 ± 0.032
AAAATTCG	0.181 ± 0.015
AGCCTGGA	-0.148 ± 0.017
TGCATGCA	0.201 ± 0.039
CAACCACA	-0.0966 ± 0.041
ATAATTAC	0.232 ± 0.019
ATATTCAC	0.234 ± 0.022
TAATAACA	0.131 ± 0.0072
CCACCTGG	0.0162 ± 0.071
CCGTCTAC	0.0424 ± 0.084
CACGCGCC	0.238 ± 0.013
GTGGGATA	0.163 ± 0.018
ACTTGGTC	0.0597 ± 0.089
ACCATGTG	0.442 ± 0.0045
ACATGCGT	0.313 ± 0.081
CCCTACGG	-0.21 ± 0.015
ACGTGTCT	0.363 ± 0.00056
AATCCTGG	-0.171 ± 0.16
CACACGCG	0.302 ± 0.017
CGTATACA	0.105 ± 0.07
GAAAACTC	-0.0313 ± 0.025

Source: the supplement of paper PMC12636033
